TIM10 inh – growth inhibitors of TIM10 yeast strain. S. cerevisiae TIM10 strain growth, BacTiter-Glo luminescence, 24 h. inhibition, % at 10 µM. actives 1.4% (n = 330,000);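 active means inhibition of 40% or more at the single tested concentration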;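 further: wild-type TIM10 isogenic control strain grown at permissive 25 °C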
tim23-1 inh – growth inhibitors of tim23-1 mutant yeast. inhibition, % at 20 µM. S. cerevisiae tim23-1 growth, BacTiter-Glo luminescence, 24 h. actives 1.3% (n = 330,000);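 active means growth inhibition of the mutant yeast at or above 50%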;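 further: temperature-sensitive mutant grown at 25 °C; plate controls were DMSO-treated mutant yeast for no effect and medium wells lacking yeast for full effect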
NLRP3 yeast inh – inhibitors of NALP3 inflammasome in yeast. Yeast reconstituted NLRP3/ASC/caspase-1, beta-gal luminescence, 24 h. inhibition, % at 10 µM. actives 0.39% (n = 330,000);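 active means inhibition of 50% or more; inactive means inhibition below 50%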;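 further: plate controls were induced DMSO wells for no effect and uninduced yeast grown without galactose for full effect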
PfHsp90 set2 – growth inhibition of yeast expressing Plasmodium Hsp90 | S. cerevisiae expressing PfHsp90, BacTiter-Glo ATP, 48 h; yeast lacking PDR1 and PDR3 efflux regulators | inhibition, % at 9.4 µM | actives 0.32% (n = 310,000);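 active means every replicate shows inhibition above about 80%, whatever the replicate mean, limit read from the data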;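 further: 0% = DMSO neutral controls and 100% = 20 µM radicicol positive controls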
tim10-1 inh – inhibits growth of tim10-1 mutant yeast. S. cerevisiae tim10-1 ts strain growth, BacTiter-Glo, 24 h. inhibition, % at 20 µM. actives 2.2% (n = 330,000). AID 463190;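 active means inhibition of at least 40%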;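 further: mutant grown at 25 °C; 0% = DMSO wells with yeast and 100% = wells holding no yeast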
tim10-1 confirm – tim10-1 yeast growth inhibition, confirmed. actives 56% (n = 7,400). inhibition, % at 20 µM. shares compounds with tim10-1 inh. S. cerevisiae tim10-1 ts strain growth, BacTiter-Glo, 24 h. AID 463213;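 active means inhibition of yeast growth at or above a set limit in either of two repeat tests at 20 µM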;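 further: tim10-1 mutant grown at permissive 25 °C to find synthetic lethal compounds; 0% = DMSO yeast wells and 100% = medium wells without yeast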
TIM10 conf – TIM10 yeast growth inhibition, confirmed; shares compounds with TIM10 inh; S. cerevisiae tim10 strain growth, BacTiter-Glo luminescence, 24 h; inhibition, % at 10 µM; actives 63% (n = 4,600); AID 463215;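 active means inhibition of yeast growth at or above a set limit in either of two replicates at 10 µM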;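 further: this counterscreen used the strain with wild-type TIM10; 0% = yeast with DMSO and 100% = medium wells lacking yeast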
tim23-1 confirm – confirmation of tim23-1 mutant yeast growth inhibitors. shares compounds with tim23-1 inh. AID 463218. actives 83% (n = 4,400). inhibition, % at 20 µM. S. cerevisiae tim23-1 growth, BacTiter-Glo luminescence, 24 h;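 active means inhibition above about 39% in either of two replicate wells at 20 µM, limit read from the data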;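 further: temperature-sensitive tim23-1 mutant grown at 25 °C; 0% = DMSO wells with yeast and 100% = medium wells without yeast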
An asterisk follows results filed as active; nt = no result shown. Rows were chosen to be rich in hits. Some 3.7% of all compounds tested hit in one or more screens of this group.

SMILES	TIM10 inh	tim23-1 inh	NLRP3 yeast inh	PfHsp90 set2	tim10-1 inh	tim10-1 confirm	TIM10 conf	tim23-1 confirm
Cc1ccc(NC(=O)COc2ccccc2C=O)cc1Cl	51*	69*	49	18	43*	26	51*	69*
Cc1ccc(C(C[N+](=O)[O-])c2c(C)[nH]n(-c3ccccc3)c2=O)cc1 (stereo not drawn)	29	75*	37	-4	42*	25	nt	61*
Cc1scc(C(=O)N/N=C/c2ccc(Cl)s2)c1C	15	8	13	-54	-2	nt	nt	nt
COc1ccc(/C=C/C(=O)OCC(=O)NC2CCCC2)c(OC)c1	11	12	24	-16	15	nt	nt	nt
O=S(=O)(Nc1ccc(-c2nc3ccccc3o2)cc1)c1ccccc1	52*	61*	47	-115	47*	40*	36*	53*
N#C/C(=C(\O)c1cc(Cl)sc1Cl)c1nc2ccccc2[nH]1	19	5	9	0	10	nt	nt	nt
CC(C)Oc1ccc(CNC(=S)Nc2ccccc2)cc1Cl	11	35	25	-11	37	nt	nt	nt
CCC[n+]1c2ccccc2cc2ccccc21	66*	56*	25	-15	68*	66*	62*	60*
Cc1ccccc1-n1ncc2c([N+](=O)[O-])cc([N+](=O)[O-])cc21	68*	77*	17	20	48*	35*	75*	16
CC1=CC(C)(C)N(C(=O)CN2C(=O)c3ccccc3C2=O)c2ccccc21	40*	60*	3	16	43*	28	18	51*
Cc1cc(C)cc(OC(=O)CS(=O)c2ccc(C(F)(F)F)cc2[N+](=O)[O-])c1 (stereo not drawn)	31	66*	21	-46	51*	28*	nt	68*
CCOC(=O)c1nnc(-c2cccs2)nc1NC(C)C	23	55*	22	3	47*	42*	nt	44*
CCCCNc1c(-c2ccc(SC(C)CC)cc2)nc2ccccn12 (stereo not drawn)	45*	59*	35	41	48*	55*	35*	63*
Nc1ccc2oc(-c3cc(Br)ccc3Cl)nc2c1	41*	59*	16	-3	54*	41*	36*	55*
Cc1cccc(CS(=O)(=O)c2ncc(Cl)c(C(=O)Nc3c(C)cccc3C)n2)c1	9	56*	7	-10	46*	-55	nt	21
CC(Sc1nnc(NC2CCCCC2)s1)C(=O)N1CCOCC1 (stereo not drawn)	-3	3	7	nt	5	nt	nt	nt
COc1cccc2cc(C(=O)CS(=O)(=O)c3ccc(C(C)(C)C)cc3)c(=O)oc12	31	52*	11	5	48*	17	nt	54*
Oc1c(Br)cc(Br)cc1C=Nc1cccc2ncccc12	-5	83*	12	-5	55*	41*	nt	86*
S=C(NCc1ccc2[nH]c3c(c2c1)CCCC3)Nc1ccccc1	48*	53*	4	-43	46*	43*	51*	59*
CCC1Sc2ccc(S(=O)(=O)CCC(=O)Nc3cccc(Br)c3)cc2NC1=O (stereo not drawn)	6	-7	14	2	13	nt	nt	nt
CCC1(c2ccc(F)cc2)NC(=O)N(CC(=O)N2c3ccccc3CC2C)C1=O (stereo not drawn)	19	25	5	nt	-9	nt	nt	nt
O=C1S/C(=C\c2ccc(N3CCOCC3)o2)C(=O)N1Cc1ccc(F)cc1	19	17	49	13	33	nt	nt	nt
O=C(CNC(=O)c1ccccc1F)NCc1ccncc1	0	7	14	nt	8	nt	nt	nt
NNc1nc(-c2ccccc2)cc(-c2ccc(Br)cc2)n1	39	55*	16	16	55*	50*	nt	58*
COc1ccc2oc(/C=C/N(C)C)c(C(=O)c3ccc(Cl)cc3)c2c1	29	50*	20	112*	45*	21	nt	51*
SMILES	TIM10 inh	tim23-1 inh	NLRP3 yeast inh	PfHsp90 set2	tim10-1 inh	tim10-1 confirm	TIM10 conf	tim23-1 confirm
Cc1cccc(NC(=O)CCS(=O)(=O)c2ccc3c(c2)NC(=O)CS3)n1	3	-1	12	12	-10	nt	nt	nt
CCC1=NN2C(=N)/C(=C\c3cccn3-c3ccc(Br)cc3)C(=O)N=C2S1	nt	nt	nt	-5	nt	nt	nt	nt
CC1=C(C(=O)Nc2cc(C(=O)NCCC(C)C)ccc2C)SCCO1	14	12	7	-1	1	nt	nt	nt
CCOC(=O)c1cnc(-c2ccccc2O)nc1Cl	-8	13	4	-8	3	nt	nt	nt
N/C(=N\OC(=O)C1CCCCC1)c1cccc(Br)c1	74*	75*	11	24	67*	62*	58*	81*
CCCC1=Nc2cc(C(=O)N3CCC(C(N)=O)CC3)ccc2Sc2ccccc21	7	4	3	4	-8	nt	nt	nt
CCOC(=O)C(=CNNc1cccc(Cl)c1)C(=O)OCC	27	55*	10	18	41*	53*	nt	72*
CC(C)Cc1nnc(NC(=O)C2=COCCO2)s1	18	5	9	9	10	nt	nt	nt
CC(C)(C)c1nn(-c2ccccc2)c2[nH]c(=O)c(CNc3ccc4c(c3)OCCO4)cc12	56*	83*	33	121*	68*	65*	44*	83*
Cn1ncc(Cl)c1C(=O)N1CCN(c2ccc(Cl)c(Cl)c2)CC1	27	50*	-3	-29	41*	20	nt	42*
CCc1cc(C(=O)NC2CCCc3c2cnn3-c2cccc(C)c2C)n(C)n1 (stereo not drawn)	16	23	-5	nt	20	nt	nt	nt
CC1(C)CC(=O)/C(=C(\O)c2ccccc2)C(=NCCO)C1	11	12	10	0	10	nt	nt	nt
C=CCNC(=O)/C(C#N)=C/c1ccccc1Cl	66*	85*	20	-25	51*	63*	74*	80*
CC1CC(C)(C)N2C(=O)C3(Nc4ccccc4S3)c3cccc1c32 (stereo not drawn)	47*	58*	34	19	61*	54*	61*	62*
CCOc1ccc(C(C)(C)C)cc1S(=O)(=O)N1CC(C)OC(C)C1 (stereo not drawn)	32	55*	12	-13	44*	28	nt	42*
O=C(/C(=C/c1ccc(Cl)cc1)c1nc2ccccc2[nH]1)c1ccccc1	51*	51*	23	98*	42*	38*	35*	58*
NC(=O)c1c(NC(=O)c2ccc([N+](=O)[O-])o2)sc2c1CCCC2	16	44	-8	-67	28	nt	nt	nt
N/C(=N\OC(=O)c1cccs1)C1(c2ccc(Cl)cc2Cl)CC1	66*	74*	-1	-23	50*	45*	76*	73*
